To fix the notation:
B1: UCGCAGG (DNA:RNA)
RNA: GGGAGACCGGAAUUCAGAUUGUCCUCGCAGGUUAAAUCCCGUCGUAGCCACCA
DNA 1: CAATCTGAATTCCGGTCTCCC
DNA 2: TGGTGGCTACGACGGGATT
B2: UACAUAC (DNA:RNA)
RNA: B1 RNA with C26A, G27C, C28A, A29U, G30A, G31C
DNA 1: CAATCTGAATTCCGGTCTCCC
DNA 2: TGGTGGCTACGACGGGATT
B3: GGUAUUA (DNA:RNA)
RNA: GGGAGACCGGAAUUCAGAUUGUCCGGUAUUAUUAAAUCCCGUCGUAGCCACCA
DNA 1: CAATCTGAATTCCGGTCTCCC
DNA 2: TGGTGGCTACGACGGGATT
B4: GGUAAUG (DNA:RNA)
RNA: B3 RNA with U29A, A31G
DNA 1: CAATCTGAATTCCGGTCTCCC
DNA 2: TGGTGGCTACGACGGGATT
B5: UUAGUUG (DNA:RNA)
RNA: B3 RNA with G25U, G26U, U27A, A28G, A31G
DNA 1: CAATCTGAATTCCGGTCTCCC
DNA 2: TGGTGGCTACGACGGGATT
B6: AUGCCAC (DNA:RNA)
RNA: B1 RNA with U25A, C26U, A29C, G30A, G31C
DNA 1: CAATCTGAATTCCGGTCTCCC
DNA 2: TGGTGGCTACGACGGGATT
B7: GUUACCC (DNA:RNA)
RNA: B3 RNA with G26U, U29C, U30C, A31C
DNA 1: CAATCTGAATTCCGGTCTCCC
DNA 2: TGGTGGCTACGACGGGATT
B8: UGGGGCG (DNA:RNA)
RNA: B1 RNA with C26G, C28G, A29G, G30C
DNA 1: CAATCTGAATTCCGGTCTCCC
DNA 2: TGGTGGCTACGACGGGATT
B9: UGGGCGU (DNA:RNA)
RNA: B1 RNA with C26G, C28G, A29C, G31U
DNA 1: CAATCTGAATTCCGGTCTCCC
DNA 2: TGGTGGCTACGACGGGATT
B10: UGGGUGC (DNA:RNA)
RNA: B1 RNA with C26G, C28G, A29U, G31C
DNA 1: CAATCTGAATTCCGGTCTCCC
DNA 2: TGGTGGCTACGACGGGATT
B11: CCUGGUG (DNA:RNA)
RNA: B3 RNA with G25C, G26C, A28G, U29G, A31G
DNA 1: CAATCTGAATTCCGGTCTCCC
DNA 2: TGGTGGCTACGACGGGATT
B12: UGGCGUU (DNA:RNA)
RNA: B1 RNA with C26G, A29G, G30U, G31U
DNA 1: CAATCTGAATTCCGGTCTCCC
DNA 2: TGGTGGCTACGACGGGATT
B13: UGGUGCU (DNA:RNA)
RNA: B1 RNA with C26G, C28U, A29G, G30C, G31U
DNA 1: CAATCTGAATTCCGGTCTCCC
DNA 2: TGGTGGCTACGACGGGATT
B14: CCCUGGG (DNA:RNA)
RNA: B1 RNA with U25C, G27C, C28U, A29G
DNA 1: CAATCTGAATTCCGGTCTCCC
DNA 2: TGGTGGCTACGACGGGATT
B15: UGGGUGA (DNA:RNA)
RNA: B3 RNA with G25U, U27G, A28G, U30G
DNA 1: CAATCTGAATTCCGGTCTCCC
DNA 2: TGGTGGCTACGACGGGATT
B16: CUGGGUG (DNA:RNA)
RNA: B1 RNA with U25C, C26U, C28G, A29G, G30U
DNA 1: CAATCTGAATTCCGGTCTCCC
DNA 2: TGGTGGCTACGACGGGATT
B17: CUAAUAC (DNA:RNA)
RNA: B3 RNA with G25C, G26U, U27A, U30A, A31C
DNA 1: CAATCTGAATTCCGGTCTCCC
DNA 2: TGGTGGCTACGACGGGATT
B18: UUAAUCA (DNA:RNA)
RNA: B3 RNA with G25U, G26U, U27A, U30C
DNA 1: CAATCTGAATTCCGGTCTCCC
DNA 2: TGGTGGCTACGACGGGATT
B19: UUUGCUU (DNA:RNA)
RNA: B3 RNA with G25U, G26U, A28G, U29C, A31U
DNA 1: CAATCTGAATTCCGGTCTCCC
DNA 2: TGGTGGCTACGACGGGATT
B20: CCAAUGG (DNA:RNA)
RNA: B1 RNA with U25C, G27A, C28A, A29U
DNA 1: CAATCTGAATTCCGGTCTCCC
DNA 2: TGGTGGCTACGACGGGATT
B21: UACCAUC (DNA:RNA)
RNA: B1 RNA with C26A, G27C, G30U, G31C
DNA 1: CAATCTGAATTCCGGTCTCCC
DNA 2: TGGTGGCTACGACGGGATT
B22: CAGGAGG (DNA:RNA)
RNA: B1 RNA with U25C, C26A, C28G
DNA 1: CAATCTGAATTCCGGTCTCCC
DNA 2: TGGTGGCTACGACGGGATT
B23: GGCAUGG (DNA:RNA)
RNA: B3 RNA with U27C, U30G, A31G
DNA 1: CAATCTGAATTCCGGTCTCCC
DNA 2: TGGTGGCTACGACGGGATT
B24: GGAAUGG (DNA:RNA)
RNA: B3 RNA with U27A, U30G, A31G
DNA 1: CAATCTGAATTCCGGTCTCCC
DNA 2: TGGTGGCTACGACGGGATT
B25: GGAUGGG (DNA:RNA)
RNA: B3 RNA with U27A, A28U, U29G, U30G, A31G
DNA 1: CAATCTGAATTCCGGTCTCCC
DNA 2: TGGTGGCTACGACGGGATT
B26: GUAUGGU (DNA:RNA)
RNA: B3 RNA with G26U, U27A, A28U, U29G, U30G, A31U
DNA 1: CAATCTGAATTCCGGTCTCCC
DNA 2: TGGTGGCTACGACGGGATT
B27: GCAUGGG (DNA:RNA)
RNA: B1 RNA with U25G, G27A, C28U, A29G
DNA 1: CAATCTGAATTCCGGTCTCCC
DNA 2: TGGTGGCTACGACGGGATT
B28: GCAUCGU (DNA:RNA)
RNA: B1 RNA with U25G, G27A, C28U, A29C, G31U
DNA 1: CAATCTGAATTCCGGTCTCCC
DNA 2: TGGTGGCTACGACGGGATT
B29: GCAUAGC (DNA:RNA)
RNA: B1 RNA with U25G, G27A, C28U, G31C
DNA 1: CAATCTGAATTCCGGTCTCCC
DNA 2: TGGTGGCTACGACGGGATT
B30: GUAUGGG (DNA:RNA)
RNA: B1 RNA with U25G, C26U, G27A, C28U, A29G
DNA 1: CAATCTGAATTCCGGTCTCCC
DNA 2: TGGTGGCTACGACGGGATT
B31: GCAUGGC (DNA:RNA)
RNA: B1 RNA with U25G, G27A, C28U, A29G, G31C
DNA 1: CAATCTGAATTCCGGTCTCCC
DNA 2: TGGTGGCTACGACGGGATT
B32: GUCAUGG (DNA:RNA)
RNA: B3 RNA with G26U, U27C, U30G, A31G
DNA 1: CAATCTGAATTCCGGTCTCCC
DNA 2: TGGTGGCTACGACGGGATT
B33: GGAUGGC (DNA:RNA)
RNA: B3 RNA with U27A, A28U, U29G, U30G, A31C
DNA 1: CAATCTGAATTCCGGTCTCCC
DNA 2: TGGTGGCTACGACGGGATT
B34: GCAUGGU (DNA:RNA)
RNA: B1 RNA with U25G, G27A, C28U, A29G, G31U
DNA 1: CAATCTGAATTCCGGTCTCCC
DNA 2: TGGTGGCTACGACGGGATT

34 molecules from publication PMC9911399, “Two distinct binding modes provide the RNA-binding protein RbFox with extraordinary sequence specificity” can be followed below.

Substitutions are numbered along the chain they refer to; changes in the protein carry UniProt numbers. The full ranking holds about 16,000 sequences; the median of “ka relative to ugcaugu” is about 0.0091, and the highest 2% start at about 0.032. This is one part of a sample in which the highest values are shown more often than they occur.

This experiment addresses T1, RBFOX1 RRM (Homo sapiens, UniProt Q9NWB1 109-208).
T1 sequence: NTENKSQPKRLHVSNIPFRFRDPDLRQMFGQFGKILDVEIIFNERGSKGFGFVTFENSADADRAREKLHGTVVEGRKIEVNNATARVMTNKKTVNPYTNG
Nature of the experiment: EMSA; HiTS-Eq, 1 nM pool, 10 min; buffer printed only for the single-RNA assays: 10 mM Tris pH 7.5, 150 mM NaCl, 3.4 mM EDTA, 0.001% NP-40, 30 C. The settings on record: tags: His6 N-terminal (pET28a); label: 5' 32P. The procedure, abridged:
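A pool of RNA with 7 randomized nucleotides, 5′-radiolabelled and with DNA-annealed flanks, was equilibrated at 1 nM for 10 min in 50 µL with purified RbFox RRM, wild type or mutant, across increasing protein concentrations. Free RNA was separated by 8% native PAGE, excised, reverse-transcribed, barcoded by PCR and sequenced. Relative association constants were obtained from read-count changes of each RNA species versus the control reaction and normalised to the cognate motif.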
For orientation: Mobility shift assays separate free from complexed probe on a gel.
In the case of B1, the binding signal was 0.0168 KA relative to UGCAUGU.

In the case of B2, the binding signal was 0.00108 KA relative to UGCAUGU.

Turning to B3, the binding signal was 0.00455 KA relative to UGCAUGU.

Regarding B4, the binding signal is 0.0152 KA relative to UGCAUGU.

B5: the binding signal was 0.0187 KA relative to UGCAUGU.

As for B6, the binding signal was 0.0065 KA relative to UGCAUGU.

Regarding B7, the binding signal was 0.0047 KA relative to UGCAUGU.

On to B8, for which the binding signal is 0.0294 KA relative to UGCAUGU.

B9: the binding signal is 0.0388 KA relative to UGCAUGU.

As to B10, the binding signal is 0.0429 KA relative to UGCAUGU.

Turning to B11, the binding signal was 0.0199 KA relative to UGCAUGU.

Regarding B12, the binding signal was 0.0221 KA relative to UGCAUGU.

Regarding B13, the binding signal was 0.0292 KA relative to UGCAUGU.

In the case of B14, the binding signal is 0.00714 KA relative to UGCAUGU.

Consider B15, for which the binding signal is 0.0273 KA relative to UGCAUGU.

Take B16: the binding signal was 0.0408 KA relative to UGCAUGU.

As for B17, the binding signal was 0.00176 KA relative to UGCAUGU.

Consider B18, for which the binding signal was 0.00562 KA relative to UGCAUGU.

Regarding B19, the binding signal was 0.0228 KA relative to UGCAUGU.

Take B20: the binding signal is 0.00975 KA relative to UGCAUGU.

Turning to B21, the binding signal is 0.000341 KA relative to UGCAUGU.

With B22, the binding signal was 0.00882 KA relative to UGCAUGU.

Consider B23, for which the binding signal was 0.104 KA relative to UGCAUGU.

Turning to B24, the binding signal was 0.0293 KA relative to UGCAUGU.

On to B25, for which the binding signal is 0.0169 KA relative to UGCAUGU.

With B26, the binding signal is 0.0104 KA relative to UGCAUGU.

For the molecule B27, the binding signal is 0.0735 KA relative to UGCAUGU.

In the case of B28, the binding signal was 0.0157 KA relative to UGCAUGU.

As to B29, the binding signal is 0.0095 KA relative to UGCAUGU.

Take B30: the binding signal was 0.00944 KA relative to UGCAUGU.

On to B31, for which the binding signal is 0.43 KA relative to UGCAUGU.

With B32, the binding signal was 0.0107 KA relative to UGCAUGU.

As for B33, the binding signal is 0.0116 KA relative to UGCAUGU.

Turning to B34, the binding signal was 0.558 KA relative to UGCAUGU.
